TWEAK Fn14 block: inhibitors of TWEAK-Fn14 interaction signaling. TWEAK-stimulated Fn14 reporter cells, luciferase luminescence, 8 h. inhibition, % at 10 µM. 360,000 tested, 2% active; in the data active = inhibition above about 50%
TROY signal inh: inhibitors of TROY-dependent NF-kB signaling; AID 1347056; inhibition, % at 10 µM; 360,000 tested, 0.98% active; Q293 LMP1-TROYcd NF-kB luciferase reporter, 4 h;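 active = compounds whose plate-normalised and pattern-corrected inhibition of the luciferase reporter signal at the single screening dose is 50% or more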
HSP90 inh: blocks HSP90-mediated luciferase refolding in reticulocyte lysate; Rabbit reticulocyte lysate, luciferase refolding luminescence, 3 h; inhibition, % at 5.6 µM; 290,000 tested, 0.91% active; AID 1789;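 active = inhibition above the screen-wide mean plus 3 SD, computed separately per campaign, cut at about 16% in these data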;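 also: 0% = DMSO wells and 100% = 60 µM geldanamycin wells; inhibitors lower the luminescence because luciferase stays unfolded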
LGR2 antag: blocks bursicon-induced cAMP signaling via Drosophila LGR2; HEK293 LGR2, CRE-luciferase, bursicon-stimulated, 4 h; inhibition, % at 9.99 µM; 380,000 tested, 0.35% active; AID 720647;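 active = drop in luminescence signal, shown as inhibition above about 50% in the replicate tests, limit read from the data, passing the limit was not always enough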;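 also: agonist challenge used bursicon conditioned medium at about half maximal strength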
HSP90 confirm: confirmation of HSP90 inhibitors. shares compounds with HSP90 inh. rabbit reticulocyte lysate, luciferase refolding luminescence, 3 h. inhibition, % at 5.9 µM. 2,300 tested, 64% active. AID 1846; in the data active = inhibition above about 18%;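 also: 0% = vehicle wells and 100% = reference inhibitor wells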
FLuc counter: counter-screen for HSP90 inhibitors: inhibitors of firefly luciferase. shares compounds with HSP90 inh. purified native firefly luciferase, luminescence. inhibition, % at 5.9 µM. 2,300 tested, 48% active. AID 1847;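 active = inhibition above the mean inhibition of all tested sample wells plus 3 SD, cut at about 10% in these data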;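 also: 0% = DMSO with luciferase and 100% = wells lacking luciferase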
Target sequence (P08659 whole entry, looked up): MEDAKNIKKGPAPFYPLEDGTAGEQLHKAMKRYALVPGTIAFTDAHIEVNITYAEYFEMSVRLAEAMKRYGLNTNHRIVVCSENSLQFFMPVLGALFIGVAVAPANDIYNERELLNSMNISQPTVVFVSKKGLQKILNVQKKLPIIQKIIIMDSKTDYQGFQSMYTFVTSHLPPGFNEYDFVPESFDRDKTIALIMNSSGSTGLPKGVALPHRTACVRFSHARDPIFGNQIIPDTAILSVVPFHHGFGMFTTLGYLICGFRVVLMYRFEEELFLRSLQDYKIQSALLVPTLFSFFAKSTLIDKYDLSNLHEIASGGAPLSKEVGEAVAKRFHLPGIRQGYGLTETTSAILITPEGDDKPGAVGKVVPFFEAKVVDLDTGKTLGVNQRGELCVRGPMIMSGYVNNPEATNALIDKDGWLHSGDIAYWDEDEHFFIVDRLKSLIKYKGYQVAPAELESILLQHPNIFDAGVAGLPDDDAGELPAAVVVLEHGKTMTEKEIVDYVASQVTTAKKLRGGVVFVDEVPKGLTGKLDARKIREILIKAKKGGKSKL
Numbers without * were called inactive; ? = inconclusive; . = no result shown. Rows were chosen to be rich in hits. Some 2.2% of all compounds tested hit in one or more screens of this group.

SMILES	TWEAK Fn14 block	TROY signal inh	HSP90 inh	LGR2 antag	HSP90 confirm	FLuc counter
CN(C)/C=C1/Sc2ccccc2C1=O	-19	12	21*	.	-2	-16
Cc1ccc(C(=O)N/C(=C\c2sccc2C)C(=O)NCc2ccco2)cc1	2	-19	25*	.	-4	-2
COc1ccccc1C(=O)O/N=C(\N)c1ccccn1	74*	55*	28*	?	2	4
O=C(CN1CCOCC1)N1CCCCN2[C@H](CO)[C@H](c3ccc(C#Cc4ccccc4)cc3)[C@@H]2C1	.	.	.	1	.	.
C[C@@H]1CN([C@H](C)CO)C(=O)c2cc(NS(=O)(=O)c3ccc(F)cc3)ccc2O[C@H]1CN(C)S(=O)(=O)c1ccccc1	.	.	.	-4	.	.
O=C1N/C(=N\S(=O)(=O)c2ccccc2)S/C1=C\c1cc([N+](=O)[O-])ccc1O	2	-10	54*	-2	-2	1
COc1cccc2[nH]c3c(N4CCCCC4)ncnc3c12	-53	-25	-2	.	.	.
CCCCn1c(NC(=O)c2ccc(Br)o2)c(S(=O)(=O)c2ccccc2)c2nc3ccccc3nc21	74*	71*	34*	.	3	-6
CCOc1ccccc1Nc1nc(-c2sc(NC(=O)c3ccc([N+](=O)[O-])cc3)nc2C)cs1	.	.	79*	.	20*	-4
O=c1oc2ccc(Br)cc2cc1-c1nc2ccccc2o1	-23	-37	2	-25	.	.
COc1ccc(S(=O)(=O)N(C)C[C@@H]2Oc3ccc(NS(=O)(=O)c4cccs4)cc3C(=O)N([C@@H](C)CO)C[C@@H]2C)cc1	.	.	.	15	.	.
Cc1c(C(=O)O)cccc1-c1ccc(/C=C2\SC(=O)NC2=O)o1	-10	-30	29*	26	39*	17*
COc1ccc(-c2cc(=O)c3c(O)c(OC)c(O)cc3o2)cc1	54*	3	20*	47	46*	41*
COc1ccc2c3c([nH]c2c1)[C@H](CO)N(C)CC31CN(C(=O)c2ccccn2)C1	.	.	.	-11	.	.
COc1ccc(S(=O)(=O)Nc2ccc3c(c2)C(=O)N([C@@H](C)CO)C[C@@H](C)[C@H](CN(C)S(=O)(=O)c2cccs2)OCCCC[C@H](C)O3)cc1	.	.	.	-19	.	.
CC(C)NC(=O)Nc1ccc2c(c1)C(=O)N([C@H](C)CO)C[C@H](C)[C@H](CN(C)S(=O)(=O)c1ccc(Cl)cc1)OCCCC[C@H](C)O2	.	.	.	10	.	.
C[C@@H]1CN([C@H](C)CO)C(=O)c2cccc(NC(=O)c3cnccn3)c2O[C@@H]1CN(C)C(=O)NC1CCCCC1	.	.	.	7	.	.
CCOC(=O)c1ccc(NC(=O)COc2cc3oc(=O)c(CC(C)O)c(C)c3cc2Cl)cc1 (stereo not given)	6	18	1	-32	.	.
CCOC(=O)c1sc(NC(=O)Nc2ccccc2)cc1C	37	32	-3	.	.	.
O=C(Nc1ncccc1O)c1ccc(OCC2CCCO2)cc1 (stereo not given)	39	0	24*	43	44*	20*
COc1ccc(Cl)cc1Nc1nc(-c2sc(NC(=O)c3ccccc3)nc2C)cs1	.	.	40*	.	24*	-3
Cc1ccc(Nc2nc(-c3sc(NC(=O)c4ccc([N+](=O)[O-])cc4)nc3C)cs2)cc1	.	.	81*	.	45*	-10
C[C@H](O)C#Cc1cnc2c(c1)C(=O)N([C@H](C)CO)C[C@H](C)[C@H](CN(C)C(=O)Cc1ccccn1)O2	.	.	.	3	.	.
O=C(O)c1ccc(N/N=C/c2ccc3nccnc3c2)cc1	102*	54*	92*	96*	92*	85*
O=C1c2ccccc2C(=O)c2[nH]c(=O)[nH]c21	45	54*	24*	35	19*	-10
SMILES	TWEAK Fn14 block	TROY signal inh	HSP90 inh	LGR2 antag	HSP90 confirm	FLuc counter
O=C(CSc1nc2ccccc2c(=O)n1NC(=O)c1ccccc1)c1ccccc1	7	23	36*	.	10	-2
O=c1c(Cl)c(N2CCCCC2)cnn1-c1nc2ccccc2[nH]1	104*	82*	65*	.	86*	80*
Cc1ccc(C(=O)Nc2ccc3c(c2)OCCO3)cc1	84*	43	58*	67*	75*	63*
COc1ccc(-n2nc3cc(C)c(NC(=O)C(C)C)cc3n2)cc1	.	.	2	.	.	.
Cc1ccccc1-c1ccc([C@H]2[C@H]3CN(C(=O)NC4CCCC4)CCCCN3[C@H]2CO)cc1	.	.	.	5	.	.
O=C(CNS(=O)(=O)c1ccc(Br)s1)NCc1ccccc1	15	-16	17*	-11	-3	-5
O=C(NN1CCCCC1)c1cccc(COc2ccc(Cl)cc2)c1	-2	-38	0	-166	.	.
COCC(=O)Nc1ccc2c(c1)OC[C@H](C)N(Cc1ccccc1)C[C@@H](C)[C@@H](OC)CN(C)C2=O	.	.	.	5	.	.
O=C(c1ccncc1)N1CCc2ccccc2C1	4	2	-3	-1	.	.
Cc1ccc(C(=O)Nc2cc3ccccc3oc2=O)cc1	102*	88*	50*	99*	98*	92*
C[C@H](CO)N1C[C@H](C)[C@H](CN(C)S(=O)(=O)c2ccc(F)cc2)Oc2c(NC(=O)CCCCCC(=O)Nc3ccccc3N)cccc2C1=O	.	.	.	3	.	.

High-throughput results from PubChem.
